# Reference: the supplement of paper PMC3545927
# The other results are listed elsewhere or left out. How many sequences the whole screen found active is unknown.
# Target: furin, P09958
# Assay: furin cleavage Z-score vs untreated control; higher = more cleavage, active = 3.5 or more, inactive = 1 or less, 8 variable residues between constant flanks
# Summary of the method: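 Cleavage by purified furin was measured on 8-mer peptides fused to a cDNA oligonucleotide and held on magnetic beads by their N-terminus. Reactions (0.01 ml, 1:10 enzyme:substrate) ran 7.5, 15 or 30 min in 50 mM HEPES pH 7.5 with CaCl2 and NaCl. Released DNA was adapter-tagged by PCR and sequenced, with read counts giving abundance. Log counts versus furin-free reactions were lowess-adjusted and scaled by median absolute deviation to give the cleavage Z-score.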
# Sequence of furin, P09958 (P09958 whole entry): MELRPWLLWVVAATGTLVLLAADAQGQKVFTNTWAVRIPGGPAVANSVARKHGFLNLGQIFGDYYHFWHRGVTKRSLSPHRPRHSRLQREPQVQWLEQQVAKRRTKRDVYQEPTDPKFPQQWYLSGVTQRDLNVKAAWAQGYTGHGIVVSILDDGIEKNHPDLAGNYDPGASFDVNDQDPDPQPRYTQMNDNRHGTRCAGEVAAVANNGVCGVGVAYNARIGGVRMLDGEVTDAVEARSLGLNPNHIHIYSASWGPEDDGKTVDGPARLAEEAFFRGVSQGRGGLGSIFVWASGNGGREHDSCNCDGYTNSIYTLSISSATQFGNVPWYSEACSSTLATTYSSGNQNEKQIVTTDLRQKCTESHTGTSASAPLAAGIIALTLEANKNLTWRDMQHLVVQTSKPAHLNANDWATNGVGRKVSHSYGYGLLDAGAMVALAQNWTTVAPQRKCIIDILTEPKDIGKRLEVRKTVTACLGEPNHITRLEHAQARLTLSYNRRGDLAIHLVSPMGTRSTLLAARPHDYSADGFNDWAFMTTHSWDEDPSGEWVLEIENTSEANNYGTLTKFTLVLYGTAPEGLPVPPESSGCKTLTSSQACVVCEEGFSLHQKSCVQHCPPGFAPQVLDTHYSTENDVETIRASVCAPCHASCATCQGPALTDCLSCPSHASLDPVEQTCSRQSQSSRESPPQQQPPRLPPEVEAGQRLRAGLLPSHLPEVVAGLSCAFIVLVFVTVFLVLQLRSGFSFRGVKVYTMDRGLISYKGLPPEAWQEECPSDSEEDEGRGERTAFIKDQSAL
Sequence,furin cleavage Z-score (7.5 min),furin cleavage Z-score (15 min),furin cleavage Z-score (30 min)
CAEYTTPCSGAGNASASA [HC1969],-0.151 (inactive),-0.366 (inactive),-0.644 (inactive)
CAWFCLLLLAAGNASASA [HC1657],-0.863 (inactive),-0.454 (inactive),-2.53 (inactive)
CACREVPCHRAGNASASA [HC2440],-0.508 (inactive),-2.04 (inactive),-1.44 (inactive)
CASERSQPRGAGNASASA [HC187],0.546 (inactive),0.429 (inactive),0.503 (inactive)
CASIRRQKREAGNASASA [FS-563],11.3 (active),10.3 (active),8.38 (active)
CAWRQEMGGNAGNASASA [HC1277],0.884 (inactive),-0.41 (inactive),1.35
CAAKRRQKREAGNASASA [FS-1110],12.9 (active),13 (active),8.62 (active)
CATVRRQKREAGNASASA [FS-1175],12.4 (active),13.7 (active),9.11 (active)
CAPRRRKGRNAGNASASA [FS-1473],10.1 (active),11.5 (active),9.35 (active)
CATVLDQAETAGNASASA [HC826],1.14,0.395 (inactive),-0.728 (inactive)
CAQTNWQKLEAGNASASA [HC1036],0.636 (inactive),-0.515 (inactive),-0.384 (inactive)
CAYFSMVGNWAGNASASA [HC341],-0.31 (inactive),-0.533 (inactive),-2.31 (inactive)
CAVLSRQKREAGNASASA [FS-206],11.7 (active),9.59 (active),8.73 (active)
CAPRRRQQREAGNASASA [FS-1551],6.3 (active),4.83 (active),5.13 (active)
CACKPLLREEAGNASASA [HC1229],-2.56 (inactive),0.033 (inactive),0.531 (inactive)
CAPRRHWTTQAGNASASA [HC308],0.172 (inactive),-0.306 (inactive),0.325 (inactive)
CAVLSDFKTWAGNASASA [HC1154],-0.128 (inactive),-0.333 (inactive),-0.963 (inactive)
CATTPCAGSWAGNASASA [HC61],-1.21 (inactive),0.988 (inactive),1.04
CASFDPLVAEAGNASASA [HC1288],-1.29 (inactive),-0.652 (inactive),0.659 (inactive)
CAWLERTMRSAGNASASA [FS-108],4.21 (active),5.66 (active),4.38 (active)
CAEARRTMRSAGNASASA [FS-228],6.84 (active),6.18 (active),7.34 (active)
CACAVRHMRSAGNASASA [FS-1513],0.659 (inactive),0.712 (inactive),1.2

Sequence,furin cleavage Z-score (7.5 min),furin cleavage Z-score (15 min),furin cleavage Z-score (30 min)
CALEVVTSTWAGNASASA [HC987],0.41 (inactive),0.551 (inactive),1.7
CAEVVTSTWAAGNASASA [HC2243],-0.622 (inactive),0.588 (inactive),-0.814 (inactive)
CAVVCCSMIYAGNASASA [HC2064],-0.191 (inactive),-0.994 (inactive),0.202 (inactive)
CAGSPPSVASAGNASASA [HC1257],-0.959 (inactive),-1.08 (inactive),0.309 (inactive)
CACFRKHPDAAGNASASA [HC453],-1.37 (inactive),-1.46 (inactive),-0.48 (inactive)
CARWRRSKRAAGNASASA [FS-959],11.1 (active),11.6 (active),8.46 (active)
CAGSSRRFRAAGNASASA [FS-1003],-0.163 (inactive),1.3,2.13
CACFRRSKRAAGNASASA [FS-1514],9.65 (active),9.01 (active),6.16 (active)
CARWRRTKGAAGNASASA [FS-1873],-0.133 (inactive),-1.53 (inactive),-0.0248 (inactive)
CACVRRSPCAAGNASASA [FS-2118],-0.381 (inactive),-1.71 (inactive),-0.39 (inactive)
CAGSPRSKRAAGNASASA [FS-788],11.2 (active),9.92 (active),8.49 (active)
CAGVLTTSCGAGNASASA [HC1512],-0.572 (inactive),0.491 (inactive),-0.869 (inactive)
CAATQLRRHIAGNASASA [HC288],-0.217 (inactive),0.529 (inactive),1.16
CAYASRGIRPAGNASASA [FS-1618],-0.625 (inactive),-0.502 (inactive),-1.11 (inactive)
CAAQQRKKRAAGNASASA [FS-1306],6.17 (active),6.15 (active),6.14 (active)
CAAGARLVVLAGNASASA [HC830],1.19,0.934 (inactive),0.0298 (inactive)
CAGGQIVGGVAGNASASA [HC174],-1.23 (inactive),-1.41 (inactive),-1.78 (inactive)
CAAGARKKRAAGNASASA [FS-970],6.63 (active),6.95 (active),6.49 (active)
CASHQKKKRAAGNASASA [FS-1486],4.35 (active),2.8,4.35 (active)
CAGGQRKKRAAGNASASA [FS-1125],8.55 (active),7.61 (active),6.45 (active)
CAAGAGAGAGAGNASASA [NE3],-0.934 (inactive),-0.656 (inactive),-0.752 (inactive)
CALREVPCHRAGNASASA [HC2425],-0.109 (inactive),-0.538 (inactive),-0.256 (inactive)
